VP16 counter: counter-screen for ROR gamma inhibitors: Gal4-VP16 reporter. actives 3.5% (n = 310,000). Drosophila S2 Gal4-VP16 UAS-luciferase, luminescence, 20 h. AID 2546. Potency, µM (highest dose often 53.6 µM), inactives show top-dose activity, negative = inhibition, most hits filed as inhibitors;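 also: Gal4-VP16 expression switched on by copper sulfate through the metallothionein promoter; potency is read from the fitted curve at half-maximal effect; nearly all actives have a fitted effect of over 50% in size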
DT40 TDP1 CPT: DT40-hTDP1 cell growth loss with CPT | actives 12% (n = 420,000) | Potency, µM (top dose mostly 46.2 µM), inactives show at the top dose activity change, negative = growth inhibition, usual class: inhibitors | chicken DT40 Tdp1-/-;hTDP1 cells + 20 nM CPT, ATP luminescence, 48 h; also: potency is read from the fitted curve at half-maximal effect; nearly all actives have a fitted effect of over 55% in size
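Chicken DT40 Tdp1-/- cells complemented with human TDP1, 400 cells/well, exposed to compounds plus 20 nM camptothecin for at least 48 h at 37 C; viability read as ATP content by CellTiter-Glo luminescence.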
IL1B secr inh: inflammasome signaling inhibition, IL-1 beta readout | THP-1 LPS/ATP IL-1B secretion, AlphaLISA, 16 h; active compounds read low | AID 743279 | activity change, % at 57.5 µM | actives 4.7% (n = 360,000); in the data active = activity change below about -50%; inconclusive = mostly about -30% to -49%
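THP-1 cells pretreated 1 hr with compounds (up to 57.5 uM final), then stimulated with LPS (250 ng/mL final) plus ATP (1.25 mM final); secreted IL-1B measured by AlphaLISA after 16 hr, decreased signal indicating inhibition.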
ELG1 repair inh: inhibitors of ELG1-dependent DNA repair in HEK293T cells | AID 504467 | HEK293T ELG1-luciferase reporter, luminescence, 16 h; DNA damage induced by 5-fluorouridine | Potency, µM (top dose mostly 46.1 µM), for the others: top-dose activity change, negative = inhibition, actives largely listed as inhibitors | actives 2.3% (n = 330,000); also: potency is read from the fitted curve at half-maximal effect; nearly all actives have a fitted effect of over 55% in size
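Luminescence from the luciferase reporter, measured 30 min after ONE-Glo reagent at room temperature, was the read-out. Beforehand, 2,000 cells per well were exposed for 16 hr at 37 °C to 5-fluorouridine together with compound or vehicle.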
TDP1 cell noCPT: qHTS for Inhibitors of human tyrosyl-DNA phosphodiesterase 1 (TDP1): qHTS in cells in absence of CPT | Potency, µM (highest dose often 46.2 µM), for inactives: top-dose activity change, negative = growth inhibition, usual class: inhibitors | actives 15% (n = 420,000) | DT40 Tdp1-/- hTDP1 cells, no CPT, ATP luminescence, 48 h; also: potency is read from the fitted curve at half-maximal effect; nearly all actives have a fitted effect of over 55% in size
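Readout: luminescence from CellTiter-Glo after 30 min in the dark at RT. Cells: DT40 Tdp1-/- with stable hTDP1, 400/well. Exposure: compounds alone, ≥48 hr, 37 °C.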
RORgamma inh: blocks mouse ROR gamma transcriptional activity; Drosophila S2 Gal4-RORgamma UAS-luciferase reporter, 20 h; AID 2551; Potency, µM (doses to about 53.6 µM), inactives show at the highest dose activity change, negative = inhibition, actives largely listed as inhibitors; actives 5.4% (n = 310,000); also: potency is read from the fitted curve at half-maximal effect; nearly all actives have a fitted effect of over 60% in size
Target sequence (P51450 whole entry, looked up, the tested form may be a part): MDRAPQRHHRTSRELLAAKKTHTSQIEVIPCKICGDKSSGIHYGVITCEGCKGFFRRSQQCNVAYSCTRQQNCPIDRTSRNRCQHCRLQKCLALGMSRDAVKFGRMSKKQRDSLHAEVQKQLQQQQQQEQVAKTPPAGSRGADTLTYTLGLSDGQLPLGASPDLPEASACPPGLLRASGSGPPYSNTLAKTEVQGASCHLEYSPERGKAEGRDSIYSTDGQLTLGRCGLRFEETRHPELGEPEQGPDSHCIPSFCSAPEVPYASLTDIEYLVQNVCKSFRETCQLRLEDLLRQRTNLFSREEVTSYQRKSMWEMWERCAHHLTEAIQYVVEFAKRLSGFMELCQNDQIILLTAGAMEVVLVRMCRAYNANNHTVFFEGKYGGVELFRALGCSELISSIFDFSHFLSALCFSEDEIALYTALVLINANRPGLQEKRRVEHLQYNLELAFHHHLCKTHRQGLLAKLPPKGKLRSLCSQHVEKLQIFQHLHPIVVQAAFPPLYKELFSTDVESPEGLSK
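Luciferase reporter read in Schneider cells carrying Gal4-RORγ (mouse) and UAS-Photinus luciferase; cells given compound 1 h before 700 uM copper sulfate induction, then incubated 20 h at ambient temperature.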
* hit, by the source's call; i = inactive; ? = inconclusive; . = not tested or not shown; [ ] = remark or other dose. Rows were chosen to be rich in hits. Some 21% of all compounds tested hit in one or more screens of this group. Unless noted, calls follow the shape of the dose curve; as a rule, active = well fitted curve in the direction sought with a large enough effect; inconclusive = small, poorly fitted or top-dose-only effect, or another doubt; inactive = no such curve, though single readings can be large; an effect the other way counts as inactive or inconclusive. % is scaled to controls: 0 for no effect and ±100 for the full control effect.

SMILES | VP16 counter | DT40 TDP1 CPT | IL1B secr inh | ELG1 repair inh | TDP1 cell noCPT | RORgamma inh
COc1ccc(CC(=O)Nc2ccccc2-c2ccccc2)cc1OC | -28.8% | 16.4µM* | -28.1 | -27.3% | 20.6µM* | 26.9%
COc1ccc(CN2C(=NC(=O)c3ccccc3)SC3CS(=O)(=O)CC32)cc1 (configuration not stated) | -2.7% | -13.5% | -2.5 | 16.4% | 4.1% | -14.2%
COc1ccc(-c2ccc3ccccc3n2)cc1OC | 6.6% | 3.8% | -5.1 | ? | ? | -21.6%
CSc1ccc(Nc2nn(-c3ccc(OC(F)(F)F)cc3)nc2C(C)=O)cc1 | . | -7.4% | . | . | -5.9% | .
CCS(=O)(=O)c1nc(S(=O)(=O)c2ccc(C)cc2)c(NCCCOC)s1 | . | -24.2% | . | . | ? | .
CCCc1ccc(NS(=O)(=O)c2c(C)oc(C)c2C(=O)OC)cc1 | -14.5% | ? | -8.1 | 2.6% | 20.6µM* | 39.3%
O=C(Nc1cccs1)Nc1ccc(F)cc1F | 14.9% | 23.1µM* | -11.4 | ? | 14.6µM* | 18.3%
Cc1cc(-c2nc3ncccc3o2)ccc1NC(=O)c1ccc(Cl)cc1 | . | -21.1% | . | . | 1.7% | .
COc1ccc(CCN2CC(C(=O)NCc3ccon3)CCC2=O)cc1 (configuration not stated) | . | -2.8% | 17.8 | . | -0.9% | .
Cc1ccc(Nc2nc(NCc3ccco3)c3ccccc3n2)cc1 | -12.7%[10 µM] | 2.59µM* | -108.7* | ? | 2.59µM* | ?
Cc1nc(Nc2nc(CSc3ccc(Cl)cc3)cc(=O)[nH]2)nc2ccccc12 | -4.3% | -25.4% | 9.5 | -11.8% | ? | -2.2%
COc1cc(OC)cc(C(=O)/C=C2\Sc3ccccc3N2C)c1 | -7.3% | -2.5% | -26.2 | ? | 0.1% | 11.0%
C[C@@H]1C(=O)O[C@H]2[C@@H](O)[C@@]34[C@H]5CC(C(C)(C)C)[C@]36[C@@H](OC(=O)[C@@H]6O)O[C@@]4(C(=O)O5)[C@@]12O (some centres not stated) | 0.4% | 1.9% | . | . | -10.5% | -1.8%
Cc1ccc(NC(=O)CN2C(=O)NC(Cc3c[nH]c4ccccc34)C2=O)cc1 (configuration not stated) | . | -8.3% | -14.4 | -6.1% | -29.4% | .
Cc1ccc(C2=NOC(=O)/C2=C\C=C\c2ccccc2)cc1 | ? | 4.61µM* | -95.7* | ? | 4.61µM* | 14.1µM*
COc1ccc(NC(=O)CC2C(=O)N(c3ccccc3)C(=O)N2Cc2cccnc2)cc1 (configuration not stated) | . | -7.9% | . | . | -21.1% | .
O=C(Cc1ccc(Br)cc1)NC1CCCc2ccccc21 (configuration not stated) | -5.4% | ? | 8.0 | -2.1% | ? | -20.7%
Cc1ccccc1OCc1nc2ccccc2n1C | ? | ? | 2.4 | ? | ? | 20µM*
O=C(O)c1cccc(CN2C(=O)S/C(=C/c3cccc([N+](=O)[O-])c3)C2=O)c1 | 7.08µM* | ? | -27.3 | -12.5% | ? | 5.62µM*
CC(=O)c1ccc(N2CCN(C(=O)c3cc(-c4ccncc4)nc4ccc(Br)cc34)CC2)cc1 | 23.1% | 20.6µM* | i | -11.3% | 20.6µM* | 26.4%
NC(=S)N=Nc1c(O)[nH]c2cc(F)c(F)cc12 | 5.01µM* | -10.3% | 0.0 | 13.2% | ? | 3.16µM*
CC[C@H]1c2[nH]c3ccccc3c2C[C@H]2C(=O)N(c3ccc(F)cc3)C(=O)N21 | . | ? | -6.2 | 7.3µM* | ? | .
COCCN1C(=O)N[C@@H](CCc2ccccc2)C(C(=O)OC)=C1C | -12.4% | . | . | . | . | -9.7%
CC(C)Oc1ccc(C(=O)Nc2nc3c(s2)CC(C(C)(C)C)CC3)cc1 (configuration not stated) | . | 16.4µM* | . | . | 13µM* | .
O=C(Nc1cccnc1)c1ccco1 | 5.0% | ? | -2.9 | 14.9% | 23.1µM* | 23.6%
SMILES | VP16 counter | DT40 TDP1 CPT | IL1B secr inh | ELG1 repair inh | TDP1 cell noCPT | RORgamma inh
CCn1c(N)c(C(=O)NCCOC)sc1=S | -9.8% | -3.0% | 13.5 | ? | -0.4% | -1.0%
CC(C)C[C@H](NC(=O)c1[nH]cnc1C(=O)Nc1ccc(CNC(=O)OC(C)(C)C)cc1)C(=O)OCc1ccccc1 | ? | ? | -1.7 | ? | 14.6µM* | 5.62µM*
COc1ccccc1C#CC1=CC(=O)CC(C)(C)C1 | . | 16.4µM* | ? | . | 9.2µM* | .
CCCN1CCC(=O)N(C(CSc2ccc(Br)cc2)Cc2ccccc2)CC1 (configuration not stated) | -8.8% | . | . | . | . | 23.2%
CC(C)(C)c1ccc(C(=O)NC(=S)NCc2cccnc2)cc1 | -10.9% | 16.4µM* | 3.6 | 9.6% | 18.4µM* | -5.4%
CCCCN(CC)C(=O)c1nn(C)c2c1CSc1ccccc1-2 | . | ? | . | . | 23.1µM* | .
CCN(CC)c1nc2c(c(=O)n(C)c(=O)n2C)n1CC(=O)c1ccccc1 | -2.9% | ? | 43.0 | 0.0% | 23.1µM* | 14.5%
Cc1cc(=O)n2[nH]c(-c3ccsc3-n3c(C)ccc3C)cc2n1 | 5.5% | ? | -4.4 | 10.8% | ? | 27.6%
CN(C(=O)c1ccc(OC2CCN(S(=O)(=O)N(C)C)CC2)cc1)C1CCCCC1 | 6.8% | 20.6µM* | 18.3 | ? | ? | 31.1%
C(=N\Nc1ccc2ccccc2n1)/c1ccc2c(c1)OCCO2 | 2µM* | ? | 0.0 | ? | ? | 2.51µM*
CCOC(=O)C1=C(C)NC(=S)N(C(C)=O)C1c1ccc(Cl)cc1 (configuration not stated) | 17.8µM* | 16.4µM* | -14.5 | ? | -13.5% | 7.94µM*
CCOC(=O)N1CCN(c2ncc(C(F)(F)F)cc2Cl)CC1 | -5.2% | ? | 0.0 | -12.4% | ? | 10.1%
O=C(O)c1ccc(NC(=S)NC(=O)c2cccc(COc3ccccc3)c2)cc1 | 3.9% | -26.4% | -54.5* | 22.8% | 3.3% | 41.4%
CCOc1ccc2ncc(S(=O)(=O)c3ccccc3)c(N3CCN(c4ccccc4)CC3)c2c1 | . | 14.6µM* | 14.5 | . | ? | .
COC(=O)c1cc(N=Nc2sc(N)nc2C)cc(C(=O)OC)c1 | -10.4% | ? | -19.2 | ? | 13µM* | -3.8%
Cc1cccc(N2CCN(CCCNC(=O)c3nnc(Cc4c(F)cccc4Cl)o3)CC2C)c1 (configuration not stated) | . | 23.1µM* | . | . | ? | .
CCOc1ccc(NC(=O)c2ccc(S(=O)(=O)N3CCOCC3)cc2)cc1 | 2.4% | 1.6% | -4.3 | -10.4% | -10.0% | 25.5%
CC(Oc1cccc(Br)c1)C(=O)NNC(=O)c1ccccn1 (configuration not stated) | . | 2.91µM* | 92.8 | ? | 2.31µM* | .
